Reference: PubChem BioAssay (NCI)
Values joined by “and” are separate entries in the source; they are usually repeats but may differ in a detail not shown here. Equal entries are not always repeated. About 83,000 compounds went through this panel and 20% of them were active in at least one assay; those are over-represented in the sample as a whole.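 Step 1: grow cells in 96-well plates. Step 2: add test compound at a single concentration. Step 3: incubate 48 h. Step 4: record percent growth.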 Active and inactive are the calls of the source. Rule for the calls: active = growth percent below 10; inactive = the rest.

Key:
Assay in all cases: NCI-60 one-dose screen, 48 h (100 = growth as untreated, 0 = no growth, -100 = all killed)
[1] = system: T-47D breast
[2] = system: BT-549 breast
[3] = system: MDA-MB-435 melanoma
[4] = system: SW-620 colon; settings: 10 µM unless noted
[5] = system: MCF7 breast
[6] = system: HCT-116 colon
[7] = system: HCC-2998 colon
[8] = system: KM12 colon

With `N#Cc1ccc(/C=C/C(=O)c2ccccc2)cc1` the growth ([1]; 10 µM unless noted) was 88.3% (inactive) and 82.5% (inactive), the growth ([2]; 10 µM unless noted) was 98% (inactive) and 96.5% (inactive) and the growth ([3]; 10 µM unless noted) was 84.4% (inactive) and 95.2% (inactive). For the same compound, the growth [4] was 19.1% (inactive) and 1.04% (active), the growth ([5]; 10 µM unless noted) was 3.73% (active) and 34.9% (inactive) and the growth ([6]; 10 µM unless noted) was -97.4% (active) and -60.8% (active). The growth ([7]; 10 µM unless noted) was 110% (inactive) and 7.47% (active) and the growth ([8]; 10 µM unless noted) was -47.9% (active) and 15.7% (inactive).
For `COC(=O)c1ccccc1Cl`, the growth ([1]; 10 µM unless noted) was 94% (inactive), the growth ([2]; 10 µM unless noted) was 98.4% (inactive) and the growth ([3]; 10 µM unless noted) was 103% (inactive). For the same compound, the growth [4] was 103% (inactive), the growth ([5]; 10 µM unless noted) was 99.6% (inactive) and the growth ([6]; 10 µM unless noted) was 100% (inactive). For the same compound, the growth ([7]; 10 µM unless noted) was 105% (inactive) and the growth ([8]; 10 µM unless noted) was 101% (inactive).
With `Nc1nc(=S)c2[nH]cnc2[nH]1` the growth ([1]; 10 µM unless noted) was 12.3% (inactive) and 5.25% (active), the growth ([2]; 10 µM unless noted) was 30.7% (inactive) and 19.5% (inactive) and the growth ([3]; 10 µM unless noted) was 12.3% (inactive) and 5.49% (active). The growth [4] was 23.3% (inactive) and 15.9% (inactive), the growth ([5]; 10 µM) was 8.17% (active) and -0.975% (active) and the growth ([5]; 250 µM) was -5.31% (active) and -50.8% (active). The growth ([6]; 10 µM unless noted) was 9.54% (active) and -8.26% (active), the growth ([7]; 10 µM unless noted) was 6.28% (active) and the growth ([8]; 10 µM unless noted) was 10.1% (inactive) and 11.5% (inactive).
For `CC(=O)Nc1ccc2oc(=O)ccc2c1`, the growth ([1]; 10 µM unless noted) was 85.3% (inactive), the growth ([2]; 10 µM unless noted) was 89.8% (inactive) and the growth ([3]; 10 µM unless noted) was 105% (inactive). For the same compound, the growth [4] was 107% (inactive), the growth ([5]; 10 µM unless noted) was 110% (inactive) and the growth ([6]; 10 µM unless noted) was 86.5% (inactive). For the same compound, the growth ([7]; 10 µM unless noted) was 110% (inactive) and the growth ([8]; 10 µM unless noted) was 100% (inactive).
`CCN(CC)CCO/N=C1\CC(c2ccc(OC)c(OC)c2)Oc2ccccc21` (centres undefined) was tested, and the growth ([1]; 10 µM unless noted) was 89.4% (inactive), the growth ([2]; 10 µM unless noted) was 94% (inactive) and the growth ([3]; 10 µM unless noted) was 100% (inactive). For the same compound, the growth [4] was 90.3% (inactive), the growth ([5]; 10 µM unless noted) was 89.4% (inactive) and the growth ([6]; 10 µM unless noted) was 84.1% (inactive). For the same compound, the growth ([7]; 10 µM unless noted) was 109% (inactive) and the growth ([8]; 10 µM unless noted) was 103% (inactive).
For `Nc1ccccc1SC(CC(=O)c1ccccc1)c1cccc([N+](=O)[O-])c1` (centres undefined), the growth ([1]; 10 µM unless noted) was 88.3% (inactive) and 90% (inactive), the growth ([2]; 10 µM unless noted) was 103% (inactive) and 88.9% (inactive) and the growth ([3]; 10 µM unless noted) was 102% (inactive) and 85.5% (inactive). The growth [4] was 14.1% (inactive) and 1.5% (active), the growth ([5]; 10 µM unless noted) was 19.3% (inactive) and 19% (inactive) and the growth ([6]; 10 µM unless noted) was -71.2% (active) and -58.6% (active). For the same compound, the growth ([7]; 10 µM unless noted) was 110% (inactive) and the growth ([8]; 10 µM unless noted) was 73.9% (inactive).
For `N=C(N)N1CCc2ccccc2C1`, the growth ([1]; 10 µM unless noted) was 86.2% (inactive) and 101% (inactive), the growth ([2]; 10 µM unless noted) was 84.4% (inactive) and 103% (inactive) and the growth ([3]; 10 µM unless noted) was 96% (inactive) and 95.6% (inactive). For the same compound, the growth [4] was 94.5% (inactive) and 88.1% (inactive), the growth ([5]; 10 µM unless noted) was 106% (inactive) and 104% (inactive) and the growth ([6]; 10 µM unless noted) was 94.7% (inactive) and 102% (inactive). The growth ([7]; 10 µM unless noted) was 83.2% (inactive) and 99.2% (inactive) and the growth ([8]; 10 µM unless noted) was 92.6% (inactive) and 94% (inactive).
For `O=C(Nc1ccccc1)OCC(CN1CCCCC1)OC(=O)Nc1ccccc1` (centres undefined), the growth ([1]; 10 µM unless noted) was 71.5% (inactive) and 97% (inactive), the growth ([2]; 10 µM unless noted) was 69.7% (inactive) and 102% (inactive) and the growth ([3]; 10 µM unless noted) was 90.3% (inactive) and 97.4% (inactive). The growth [4] was 104% (inactive) and 96.9% (inactive), the growth ([5]; 10 µM unless noted) was 72.9% (inactive) and 96% (inactive) and the growth ([6]; 10 µM unless noted) was 69.1% (inactive) and 93.6% (inactive). The growth ([7]; 10 µM unless noted) was 94% (inactive) and 98.4% (inactive) and the growth ([8]; 10 µM unless noted) was 93% (inactive) and 101% (inactive).
`N#CC(=S)Nc1ccc(Cl)c(Cl)c1` was tested, and the growth ([1]; 10 µM unless noted) was 13.2% (inactive), the growth ([2]; 10 µM unless noted) was -4.25% (active) and the growth ([3]; 10 µM unless noted) was 6.5% (active). For the same compound, the growth [4] was 19.6% (inactive), the growth ([5]; 10 µM) was 5.23% (active) and the growth ([5]; 100 µM) was -23.4% (active) and -100% (active). For the same compound, the growth ([6]; 10 µM unless noted) was 4.91% (active), the growth ([7]; 10 µM unless noted) was 20.2% (inactive) and the growth ([8]; 10 µM unless noted) was 2.62% (active).
For `CS/C(=C\c1ccc(C(=O)c2ccc(C)cc2)n1C)S(C)=O` (centres undefined), the growth ([1]; 10 µM) was 79.7% (inactive), the growth ([1]; 100 µM) was 47.6% (inactive) and the growth ([2]; 10 µM) was 102% (inactive). For the same compound, the growth ([2]; 100 µM) was 47.4% (inactive), the growth ([3]; 10 µM) was 50.1% (inactive) and the growth ([3]; 100 µM) was 26.9% (inactive). The growth ([5]; 10 µM) was 89.6% (inactive), the growth ([5]; 100 µM) was 70.7% (inactive) and the growth ([6]; 10 µM) was 97.1% (inactive). The growth ([6]; 100 µM) was 70.9% (inactive), the growth ([7]; 10 µM) was 95.9% (inactive) and the growth ([7]; 100 µM) was 87.2% (inactive). For the same compound, the growth ([8]; 10 µM) was 94.3% (inactive) and the growth ([8]; 100 µM) was 72.8% (inactive).
In the case of `Clc1ccc2c(c1)N(C1CCCN(Cc3ccccc3)C1)c1ccccc1S2` (centres undefined), the growth ([1]; 10 µM unless noted) was 69% (inactive), the growth ([2]; 10 µM unless noted) was 61.2% (inactive) and the growth ([3]; 10 µM unless noted) was 5.2% (active). For the same compound, the growth [4] was 22.6% (inactive), the growth ([5]; 10 µM unless noted) was 18.4% (inactive) and the growth ([6]; 10 µM unless noted) was 12.1% (inactive). For the same compound, the growth ([7]; 10 µM unless noted) was 23% (inactive) and the growth ([8]; 10 µM unless noted) was 33.7% (inactive).
`C/C=C(/C(=O)NC(N)=O)C(C)C` was tested, and the growth ([1]; 10 µM unless noted) was 99.1% (inactive), the growth ([2]; 10 µM unless noted) was 106% (inactive) and the growth ([3]; 10 µM unless noted) was 107% (inactive). For the same compound, the growth [4] was 94.5% (inactive), the growth ([5]; 10 µM unless noted) was 94% (inactive) and the growth ([6]; 10 µM unless noted) was 99.5% (inactive). The growth ([7]; 10 µM unless noted) was 115% (inactive) and the growth ([8]; 10 µM unless noted) was 90.8% (inactive).
